Data on 82 molecules can be found in PubChem BioAssay AID540336 (Broad Institute, 2011).

Out of some 330,000 compounds screened, about 520 (0.16%) were called active.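 How the source made its calls: active means inhibition of at least 50% in every replicate; inconclusive means best replicate reaches 50% inhibition but some replicates fall short; inactive means the rest.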 Many of the other results were omitted from the sample, so actives are more common in it than they were.

Sequence of Histone acetyltransferase RTT109 (Candida albicans (strain SC5314 / ATCC MYA-2876)) (Q5AAJ8 whole entry, looked up): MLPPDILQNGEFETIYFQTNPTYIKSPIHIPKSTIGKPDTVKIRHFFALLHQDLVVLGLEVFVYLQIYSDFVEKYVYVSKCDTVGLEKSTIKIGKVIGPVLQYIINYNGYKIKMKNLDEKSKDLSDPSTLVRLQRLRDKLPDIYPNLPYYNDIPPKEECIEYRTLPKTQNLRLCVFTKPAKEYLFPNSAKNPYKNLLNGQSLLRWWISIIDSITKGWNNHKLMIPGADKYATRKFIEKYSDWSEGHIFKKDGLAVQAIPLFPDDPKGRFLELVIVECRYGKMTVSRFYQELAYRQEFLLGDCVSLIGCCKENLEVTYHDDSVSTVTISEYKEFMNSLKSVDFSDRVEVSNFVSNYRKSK

This assay has as its target Histone acetyltransferase RTT109 (Candida albicans (strain SC5314 / ATCC MYA-2876)) (UniProt Q5AAJ8). Nature of the assay: Rtt109-Vps75 histone acetyltransferase blockade – biochemical, ThioGlo CoA-SH fluorescence, plate reader, primary screen (AID 540336). As to conditions: purified Rtt109/Vps75, ThioGlo CoA-SH fluorescence, 4 h; at 34.9 µM; stronger effect = higher value.
For `O=C(CNC(=O)c1ccccc1F)OCC(=O)c1c[nH]c2ccccc12`, the inhibition (in general, the relative decrease from the control value, in per cent) was 3.64% (inactive).
On to `CC(C)(C)OC(=O)N1CCC(C(=O)Nc2cccc(C(=O)NCCc3ccccc3)c2)CC1`, for which the inhibition is 15.4% (inactive).
Under `CC(C)c1cc(CN2CCOCC2)cc(C(C)C)c1O` stands -6.21% (inactive).
To `Nc1ccccc1SC(C[N+](=O)[O-])c1ccccc1` (configuration not stated) belongs 108% (active); to `CNc1nc(=O)n(C2CCCO2)cc1C` (configuration not stated), 12.5% (inactive); to `O=C(Nc1ccc(-c2csc(Nc3cccc(C(F)(F)F)c3)n2)cc1)c1cccc(C(F)(F)F)c1`, -6.03% (inactive).
Under `Cc1ccc(SC(CC(=O)c2ccc(C(C)(C)C)cc2)C(=O)O)cc1` (configuration not stated) stands 142% (active); under `O=C(Nc1c(Br)cc2c(c1Br)Cc1ccccc1-2)C(F)(F)F`, -19.3% (inactive); under `COc1cccc(C=CC(=O)C=CC=Cc2ccccc2)c1`, -4.82% (inactive).
For the molecule `Cc1cccc(CC2(O)C(=O)Nc3ccccc32)n1` (configuration not stated), the inhibition is -2.36% (inactive).
To `O=C(O)c1ccc(NN=CC2=C(N3CCOCC3)/C(=C/c3ccccc3)CC2)cc1` belongs -15.5% (inactive); to `NC(=O)C1CCN(C(=O)c2cc(S(=O)(=O)N3CCN(c4ccccc4)CC3)ccc2Cl)CC1`, -0.602% (inactive); to `COc1cc(OC)c(C(=O)NNC(=O)c2ccc(NS(=O)(=O)c3cccs3)cc2)cc1OC`, -0.841% (inactive).
Under `Cc1cccc(-n2c(SCC(N)=O)nc3c(c2=O)C2(CCCCC2)Cc2ccccc2-3)c1` stands 53.5% (active); under `COc1ccc(C(=O)N(C)Cc2ccc(OC)c(OC)c2OC)cc1S(=O)(=O)N1CCOCC1`, 1.9% (inactive).
With `CC(C)[C@@H](C(=O)OCC(=O)c1ccc2c(c1)NC(=O)CO2)N1C(=O)c2ccccc2C1=O`, the inhibition was 2.17% (inactive).
For `COc1cc2c(cc1O)C(SC)=NC(C)(C)C2`, the inhibition was 85% (active).
As to `C=CCNC(=O)C1CC=CCC1C(=O)O` (configuration not stated), the inhibition is -1.04% (inactive).
`Cc1ccc(S(=O)(=O)n2oc(=O)c(C3CCCCC3)c2N)cc1`: the inhibition is 0.705% (inactive).
As to `CC(=O)OCC(=O)C1(O)CCC2C3CC(C)C4=CC(=O)CCC4(C)C3C(O)CC21C` (configuration not stated), the inhibition is -0.0615% (inactive).
To `CCOC(=O)CCC(NC(=O)c1ccc(CNc2nc3cc(C(F)(F)F)ccc3nc2C(=O)OCC)cc1)C(=O)OCC` (configuration not stated) belongs 9.24% (inactive); to `Cc1ccc(C(=O)O)c(NC=O)c1OCc1ccccc1`, 2.64% (inactive); to `COC(=O)C1CC2=C(CC(C)(C)CC2=O)N(c2ccccc2)C1=O` (configuration not stated), -0.664% (inactive).
For the molecule `FC(F)(F)C1CCCN(c2nsc3ccccc23)C1` (configuration not stated), the inhibition is 129% (active).
With `Cc1ccc(S(=O)(=O)N2CCN(C(=O)COC(=O)/C=C/c3cccc(Cl)c3)CC2)c(C)c1`, the inhibition is 5.03% (inactive).
To `COc1cc(/C=C/c2ccc(/C=C/c3cc(OC)c(OC)c(OC)c3)cc2)cc(OC)c1OC` belongs 1.49% (inactive); to `COc1ccc(CCC(=O)Nc2ccc(Cl)c(S(=O)(=O)N3CCOCC3)c2)cc1OC`, 4.5% (inactive).
`CCc1c(Nc2ccccc2Cl)nc(N)[nH]c1=O`: the inhibition is 4.46% (inactive).
To `NC(=S)NN=C1CCCC(C(F)(F)F)C1` (configuration not stated) belongs 6.12% (inactive); to `COc1cc2c(cc1OC)C(C(C)C)=NC(C)(C)C2`, -260% (inactive).
`O=C(Nc1ccc2c(c1)OCCO2)C1CCCN(c2ncccn2)C1` (configuration not stated): the inhibition is -8.66% (inactive).
Under `Cc1ccc2c(O)c(Cc3ccccc3)c(=O)[nH]c2n1` stands 3.15% (inactive).
Under `S=C(Nc1ccccc1)Nc1ccc2ccccc2c1` stands 0.68% (inactive); under `COc1ccc(S(=O)(=O)NC(C)C(=O)Nc2cccc([N+](=O)[O-])c2)cc1` (configuration not stated), -0.177% (inactive).
To `COc1ccccc1NC(=O)C[n+]1ccccc1` belongs -9.21% (inactive); to `O=[N+]([O-])c1ccc(COc2ccccc2CN2CCOCC2)cc1`, 9.55% (inactive); to `COCCN(C(=O)C(C)N1C(=O)c2ccccc2C1=O)c1c(N)n(CC(C)C)c(=O)[nH]c1=O` (configuration not stated), -5.79% (inactive).
For the molecule `CCOc1cc(C=NNC(=O)CCCC(=O)NN=Cc2ccc(O)c(OCC)c2)ccc1O`, the inhibition was 3.06% (inactive).
Turning to `CCOC(=O)C1CCCN(C(=O)C2CCN(S(=O)(=O)c3ccc(Cl)c(C(F)(F)F)c3)CC2)C1` (configuration not stated), the inhibition was 10.8% (inactive).
Under `O=C(CCN1C(=O)/C(=C/c2cccs2)SC1=S)NNC(=O)c1cccc(O)c1` stands 2.35% (inactive); under `CCn1c(SCC(=O)Nc2ccc(Br)cc2)nc2sc3c(c2c1=O)CCN(C)C3`, 51.8% (active); under `O=C(O)/C=C\C(=O)Nc1ccc(OCc2ccccc2)cc1`, 3.12% (inactive).
Under `OCC1(CO)CC2(C1)CC(CO)(CO)C2` stands -0.212% (inactive).
For the molecule `CCN(CC)CCCC(C)n1c2nc(=O)[nH]c(=O)c-2nc2cc(Cl)ccc21` (configuration not stated), the inhibition is 1.9% (inactive).
Under `CC(C)C(=O)Nc1c2c(nn1-c1ccccc1)CSC2` stands 2.65% (inactive); under `O=C1NCC(Nc2ccccc2)C(=O)N1` (configuration not stated), -4.85% (inactive).
For `O=C(NC(Cc1ccccc1)C(=O)N1CCCC(C(F)(F)F)C1)c1ccccc1` (configuration not stated), the inhibition was 8.65% (inactive).
To `CCCCC(=O)NC(c1ccc(OC)c(OC)c1)c1ccc2cccnc2c1O` (configuration not stated) belongs -3.23% (inactive); to `COC(=O)/C=C\C(=O)Nc1cccc([N+](=O)[O-])c1`, 68.2% (active); to `NC(=O)C1(Nc2ccccc2Cl)CCCC1`, -1.87% (inactive).
Under `Cc1cc2c(cc1C)NC1(C[C@H]3CCC(=O)N4CC[C@@H](C1)[C@@H]34)C(=NC(C)(C)CC(C)(C)C)N2` (some centres not stated) stands -1.37% (inactive).
Under `CC(=O)OC1CCC2(C)C(=CCC3C4CC(=O)N(O)C(=O)C4(C)CCC32)C1` (configuration not stated) stands 1.39% (inactive).
Take `O=[N+]([O-])c1ccc(C=NN=Cc2ccc([N+](=O)[O-])cc2)cc1`: the inhibition is -12.3% (inactive).
Turning to `COc1ccc(/C=C2\SC(=O)N(CCC(=O)NC3CCS(=O)(=O)C3)C2=O)cc1` (configuration not stated), the inhibition was 11.3% (inactive).
Under `NC(=O)c1ncn([C@@H]2O[C@H](CN=C3NS(=O)(=O)c4ccccc43)[C@@H](O)[C@H]2O)n1` stands -1.34% (inactive); under `COc1cc(/C=C/C(=O)OCC(=O)NC2CC2)cc(OC)c1OC`, 10.9% (inactive); under `CCOC(=O)Cc1csc(NC(=O)CSc2ccc(Br)cc2)n1`, 2.14% (inactive).
To `Cn1c(=O)[nH]c2c(c(C(=O)O)nn2C)c1=O` belongs 7.13% (inactive); to `Oc1c(C(c2ccccn2)N2CCOCC2)ccc2cccnc12` (configuration not stated), 51.7% (active).
Under `O=[N+]([O-])c1ccc(N=NNc2ccc([N+](=O)[O-])cc2)cc1` stands 2.16% (inactive); under `N#Cc1c(NC(=O)C2CC(Cl)=CCC2C(=O)O)sc2c1CCCCC2` (configuration not stated), -0.566% (inactive).
On to `O=C(OCCOc1ccccc1F)c1cc(S(=O)(=O)N2CCOCC2)ccc1F`, for which the inhibition is -4.81% (inactive).
For `Cc1ccc2[nH]c(=O)c(CN(CCCN(C)C)C(=O)Nc3cccc(Cl)c3)cc2c1`, the inhibition was 6.58% (inactive).
As to `O=c1[nH]n2c(-c3ccccc3)nc(O)c2c2ccccc12`, the inhibition is -9.47% (inactive).
Under `CN(C(=O)CN1C(=O)/C(=C/c2ccc(Cl)cc2)SC1=S)C1CCS(=O)(=O)C1` (configuration not stated) stands -24.5% (inactive).
On to `O=C(Nc1ccccc1Cl)O/N=C(/c1ccccc1)c1ccccn1`, for which the inhibition was -0.825% (inactive).
Take `O=C(NCCCN1CCN(c2ccccc2F)CC1)C1CCC(=O)N1C1CCCCC1` (configuration not stated): the inhibition is 58.1% (active).
In the case of `O=C(O)c1ccc([N+](=O)[O-])cc1Sc1ccsc1`, the inhibition is -13.5% (inactive).
To `COc1ccc(/C=C2/CCCc3ccccc3C2=O)cc1` belongs -1.83% (inactive); to `CN(C)/C=C(/C(=O)c1ccccc1)S(=O)(=O)c1ccc(Cl)cc1`, 0.945% (inactive); to `COC(=O)c1c(NC(=O)CSc2nncs2)sc2c1CCCCC2`, -2.31% (inactive).
Under `CCCCN(C(=O)c1cccc(N2C(=O)c3ccccc3C2=O)c1)c1c(N)n(CCCC)c(=O)[nH]c1=O` stands 6% (inactive); under `O=[N+]([O-])c1ccc(NS(=O)(=O)c2ccccc2)c(Cl)c1`, -7.39% (inactive); under `COc1ccc(Cl)cc1C=CC=NNC(=O)c1ccncc1`, -2.75% (inactive).
Under `CSCCC(NC(=O)COc1ccccc1)C(=O)OCc1ccc(Cl)cc1` (configuration not stated) stands -1.24% (inactive); under `COc1ccccc1NC(=O)/C=C/C(N)=O`, 121% (active).
Take `C=CCNC(=O)C1CC2c3ccccc3C1c1ccccc12` (configuration not stated): the inhibition was 50.9% (active).
To `O=C(Nc1ccccc1Cl)c1ccccc1S(=O)(=O)c1ccccc1[N+](=O)[O-]` belongs 22.9% (inactive).
To `O=C(Nc1ccccc1)Oc1cccc2cccnc12` belongs 1.03% (inactive).
Under `O=C(Nc1ccccc1Cl)/C(Cl)=C(\Cl)S(=O)c1ccccc1` (configuration not stated) stands 136% (active).
Turning to `O=C1OCC2=C1C(c1ccc(Cl)cc1)c1cc3c(cc1O2)OCO3` (configuration not stated), the inhibition was 8.44% (inactive).
Consider `COc1ccccc1N(CC(=O)Nc1c(C)n(C)n(-c2ccccc2)c1=O)S(=O)(=O)c1ccccc1`, for which the inhibition is 33.3% (inactive).
